Screens from PubChem BioAssay.
AMA1 RON2 block = disrupts binding of P. falciparum AMA1 to RON2; AlphaScreen AMA1-biotinylated RON2 peptide binding; Potency, µM (titrated, usually from 58.2 µM), without a hit: at the top dose activity change, negative = inhibition, hits mostly inhibitors; hit rate 0.2% among 360,000;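 also: 0% = vehicle wells and -100% = peptide control; nearly all actives have a fitted effect of over 45% in size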
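AMA1 (3D7) with his tag at 25 nM final met compounds first, then biotinylated RON2 peptide at 25 nM; detection used donor plus acceptor beads, 10 µg/mL apiece, read by AlphaScreen after 30 min at room temperature.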
Sm TGR block = inhibitors of Schistosoma mansoni thioredoxin glutathione reductase; Potency, µM (titrated, usually from 114 µM), without a hit: at the top dose activity change, negative = inhibition, actives largely listed as inhibitors; Q962Y6; hit rate 3% among 360,000; AID 485364; purified TGR, DTNB reduction, TNB absorbance 405 nm; also: % is scaled to controls: 0 for no effect and ±100 for the full control effect; nearly all actives have a fitted effect of over 60% in size
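First, TGR (20 nM dispensed) and NADPH were mixed with compound. Second, a 15 min room-temperature incubation followed. Third, further NADPH and then DTNB were added to start the reaction. Finally, TNB absorbance was monitored kinetically.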
NS1 inh = influenza NS1 inhibition; Potency, µM (highest dose often 46.1 µM), for inactives: top-dose activity, positive = more growth; hit rate 0.4% among 270,000; calls by dose curve; also: actives are rising curves; nearly all actives have a fitted effect of over 50% in size
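Growth recovery, yeast-based: influenza A NS1 expressed in S. cerevisiae causes slow growth, and suppressors are detected by OD600. The parent strain without NS1 is used as positive control.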
Pf growth 96h = inhibits malaria parasite growth, 96 h; P. falciparum luciferase reporter growth, 96 h; Potency, µM (top dose mostly 28.7 µM), for inactives: at the top dose activity change, negative = inhibition, most hits filed as inhibitors; hit rate 6.9% among 320,000; AID 504834; also: % is scaled to controls: 0 for no effect and ±100 for the full control effect
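P. falciparum expressing integrated firefly luciferase, in erythrocytes at 2% hematocrit, 0.05% parasitemia, incubated with compounds 96 h at 37 C, 5% CO2. Growth inhibition read as loss of luminescence; two-generation exposure targets delayed-death apicoplast inhibitors.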
Pf growth 48h = P. falciparum growth inhibition at 48 hours (one generation). P. falciparum luciferase growth in erythrocytes, 48 h. Potency, µM (top dose mostly 28.7 µM), for the others: at the top dose activity change, negative = inhibition, hits mostly inhibitors. hit rate 5.9% among 310,000. AID 504832; also: % is scaled to controls: 0 for no effect and ±100 for the full control effect
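Firefly luciferase activity from engineered P. falciparum reports growth; inhibitors lower the luminescent signal. Cultures contained 2% hematocrit erythrocytes at 0.1% final parasitemia.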
The depositor's hits bear a star; ? = inconclusive; / = not tested or not shown. An excerpt weighted towards active compounds, which were near 11% of everything screened. Unless noted, calls follow the shape of the dose curve; as a rule, active = well fitted curve in the direction sought with a large enough effect; inconclusive = small, poorly fitted or top-dose-only effect, or another doubt; inactive = no such curve, though single readings can be large; an effect the other way counts as inactive or inconclusive. Potency is read from the fitted curve at half-maximal effect.

SMILES	AMA1 RON2 block	Sm TGR block	NS1 inh	Pf growth 96h	Pf growth 48h
CCc1cc2c(cc3c(=O)n(CC(=O)N4CCC(C)CC4)nc(CC)n32)s1	/	0%	/	/	/
O=C(COc1cccc(C(F)(F)F)c1)Nc1ccc(S(=O)(=O)N2CCCCC2)cc1	-9%	-2%	/	9.3µM*	?
Cc1cc(C)cc(N2C(=O)C=CC2=O)c1	4%	/	/	/	/
CCc1ccc(Sc2cc(C(=O)NCCCN3CCC(C)CC3)c3ccccc3n2)cc1	/	3%	/	/	/
Cc1ccc(CC(=O)O/N=C(\N)c2cccc([N+](=O)[O-])c2)cc1	-4%	4%	-15%	15µM*	31%
COc1ccc(C2=NN3C(C2)c2ccccc2OC32C(=O)N(C)c3ccccc32)cc1 (centres undefined)	29%	40µM*	1%	-4%	?
CCOc1ccc(C(=O)CC(Sc2ccc(C)cc2)C(=O)O)cc1 (centres undefined)	-2%	3.2µM*	1%	18%	13%
COc1ccc(CCN(C)C(=S)Nc2cccc(C)c2)cc1OC	-9%	1%	-7%	?	1.7µM*
O=C1Nc2cc(C(=O)NCCCN3CCCC3)ccc2S/C1=C\c1ccccc1	-22%	2%	11%	-1%	9.3µM*
CCCCNC(=O)Cn1c(=O)c2c(ncn2CCC(C)C)n(Cc2ccccc2)c1=O	7%	43%	-12%	2.3µM*	?
COc1ccc(C(=O)N/N=C/c2ccc(OC(=O)c3cccc4ccccc34)c([N+](=O)[O-])c2)cc1	15%	8%	4%	9.3µM*	30%
CCCC(=O)NC(C)c1nc(-c2ccc(C)cc2)no1 (centres undefined)	-2%	/	/	/	/
CCOC(=O)C=C(C(=O)OCC)C(=O)OCC	7%	1.6µM*	3%	11%	0%
O=C(N/N=C/C(Br)=C/c1ccccc1)NC1CCCCC1	-4%	?	0%	?	?
O=C(O)CCS(=O)(=O)c1ccccc1Cl	-18%	3%	/	19%	-1%
Fc1ccc(CSc2ccc(-c3ccco3)nn2)cc1	-13%	45µM*	7%	53%	199%
CCOC(=O)c1ccc(NC(=O)c2c(NCc3sccc3C)sc3c2CCC(C)C3)cc1 (centres undefined)	/	-2%	/	/	/
Cc1nc2ccc(Br)cn2c1C(=O)N/N=C\c1ccccc1Cl	-2%	-29%	-7%	3.3µM*	70%
O=C(O)C1=C[C@H](c2ccccc2)C[C@H](OCc2ccc(CO)cc2)O1	6%	?	1%	63%	53%
CN1CCN(CCCCC(=O)c2ccccc2)CC1	4%	0%	-4%	206%	12%
CC(=O)Nc1ccc(N2S(=O)(=O)c3ccccc3S2(=O)=O)cc1	2%	-7%	-6%	12µM*	-16%
Cc1ccccc1OCCNC(=O)c1ccco1	0%	-6%	-13%	13%	-24%
COc1ccc(/C=C/C(=O)NCCc2nc3ccccc3[nH]2)cc1	6%	28%	14%	?	?
CC1CCC2(CC1)NC(=O)N(CC(=O)N1c3ccccc3CC1C)C2=O (centres undefined)	-8%	/	/	/	/
COc1cccc(C2C(C(=O)/C=C/c3ccco3)=C(O)C(=O)N2CCN2CCOCC2)c1 (centres undefined)	-9%	4.5µM*	/	9%	-3%
O=C(NCC(=O)N1CCN(c2ccccc2F)CC1)c1ccco1	-3%	-3%	12%	13%	16%
O=C(Nc1ccc(S(=O)(=O)N2CCOCC2)cc1)C1CC(=O)N(c2ccc(F)cc2)C1 (centres undefined)	-14%	-1%	?	?	0%
O=C(Nc1ccc(Oc2ccccc2)cc1)c1csc([C@@H]2C[C@H](O)[C@@H](CO)O2)n1	19%	/	/	/	/
CCCc1nnc(SCC(=O)Nc2ccccc2Cl)n1CC1CCCO1 (centres undefined)	0%	-7%	2%	4%	1%
COc1ccc2c(c1)C(=O)[C@H](O)[C@@H](c1ccc(OC)c(Br)c1)O2	14%	-7%	-28%	2.1µM*	3.7µM*
